According to article PMC7862700, “An all-to-all approach to the identification of sequence-specific readers for epigenetic DNA modifications on cytosine”:

Key:
Experiment in all cases: DAPPL (digital affinity profiling via proximity ligation, sequencing); 10 mM Tris-HCl pH 7.5, 50 mM NaCl, 1 mM DTT, 4% glycerol, room temperature, 30 min; GST-TFs on glutathione beads, 16-mer random dsDNA library, 0.1% formaldehyde crosslink after washing; high values mean tight binding
FLI1 = target: T1, FLI1 (Homo sapiens, UniProt Q01543 1-452); settings: protein: recombinant; tags: N-terminal GST; dsDNA, one strand shown
T1 sequence: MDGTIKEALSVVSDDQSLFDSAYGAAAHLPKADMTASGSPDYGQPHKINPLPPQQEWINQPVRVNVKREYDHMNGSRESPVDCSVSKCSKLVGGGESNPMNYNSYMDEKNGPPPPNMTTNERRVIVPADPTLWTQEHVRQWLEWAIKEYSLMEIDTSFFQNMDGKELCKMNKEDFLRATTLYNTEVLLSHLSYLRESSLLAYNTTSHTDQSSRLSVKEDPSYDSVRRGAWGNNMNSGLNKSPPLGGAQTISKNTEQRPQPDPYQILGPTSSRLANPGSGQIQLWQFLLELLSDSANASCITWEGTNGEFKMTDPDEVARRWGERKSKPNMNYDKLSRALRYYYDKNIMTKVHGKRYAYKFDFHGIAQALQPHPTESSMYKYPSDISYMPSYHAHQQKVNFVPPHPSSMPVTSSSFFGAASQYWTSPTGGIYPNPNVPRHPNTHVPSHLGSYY
Method in brief: (§1)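 Human transcription factors carrying a GST fusion were produced in yeast, bound to glutathione beads, tagged with DNA barcodes and pooled together with a tag-only sample. Each pool was held with 200 nmole of a random double-stranded 16-mer DNA library in Tris/NaCl/DTT/glycerol buffer for 30 min at room temperature, then washed, crosslinked in 0.1% formaldehyde, proximity-ligated with BsaI/T4 ligase (1 h, 37 °C), PCR-amplified and sequenced on an Illumina NextSeq500. Binding signal is the read frequency of each hexamer for a given factor divided by its frequency in the tag-only sample.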

ELK1 = target: T2, ELK1 (Homo sapiens, UniProt P19419 1-428); settings: protein: recombinant; tags: N-terminal GST; dsDNA, one strand shown
T2 sequence: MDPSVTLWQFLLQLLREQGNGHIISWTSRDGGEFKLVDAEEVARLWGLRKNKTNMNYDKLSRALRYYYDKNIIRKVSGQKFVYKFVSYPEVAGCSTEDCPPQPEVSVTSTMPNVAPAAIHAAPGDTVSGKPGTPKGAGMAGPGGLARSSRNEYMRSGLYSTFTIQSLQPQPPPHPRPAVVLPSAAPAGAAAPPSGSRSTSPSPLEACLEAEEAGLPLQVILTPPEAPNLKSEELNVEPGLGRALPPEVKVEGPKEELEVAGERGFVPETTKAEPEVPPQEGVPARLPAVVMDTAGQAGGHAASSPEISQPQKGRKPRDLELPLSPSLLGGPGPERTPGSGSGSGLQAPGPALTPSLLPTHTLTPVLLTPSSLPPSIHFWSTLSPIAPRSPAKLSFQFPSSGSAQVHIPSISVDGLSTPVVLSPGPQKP
Method in brief: as §1

GABPA = target: T3, GABPA (Homo sapiens, UniProt Q06546 1-454); settings: protein: recombinant; tags: N-terminal GST; dsDNA, one strand shown
T3 sequence: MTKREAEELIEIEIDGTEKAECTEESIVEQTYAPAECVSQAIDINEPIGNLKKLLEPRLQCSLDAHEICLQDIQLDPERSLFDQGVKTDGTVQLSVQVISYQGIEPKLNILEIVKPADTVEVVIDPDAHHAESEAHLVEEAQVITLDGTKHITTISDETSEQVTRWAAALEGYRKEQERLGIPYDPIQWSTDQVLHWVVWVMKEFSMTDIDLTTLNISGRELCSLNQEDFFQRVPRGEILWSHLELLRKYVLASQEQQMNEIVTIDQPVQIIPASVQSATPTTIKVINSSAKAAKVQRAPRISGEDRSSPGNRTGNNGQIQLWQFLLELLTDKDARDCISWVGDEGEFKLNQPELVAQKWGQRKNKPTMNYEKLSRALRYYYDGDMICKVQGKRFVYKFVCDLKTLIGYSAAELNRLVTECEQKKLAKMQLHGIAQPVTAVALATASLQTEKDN
Method in brief: as §1

ERG = target: T4, ERG (Homo sapiens, UniProt P11308 1-479); settings: protein: recombinant; tags: N-terminal GST; dsDNA, one strand shown
T4 sequence: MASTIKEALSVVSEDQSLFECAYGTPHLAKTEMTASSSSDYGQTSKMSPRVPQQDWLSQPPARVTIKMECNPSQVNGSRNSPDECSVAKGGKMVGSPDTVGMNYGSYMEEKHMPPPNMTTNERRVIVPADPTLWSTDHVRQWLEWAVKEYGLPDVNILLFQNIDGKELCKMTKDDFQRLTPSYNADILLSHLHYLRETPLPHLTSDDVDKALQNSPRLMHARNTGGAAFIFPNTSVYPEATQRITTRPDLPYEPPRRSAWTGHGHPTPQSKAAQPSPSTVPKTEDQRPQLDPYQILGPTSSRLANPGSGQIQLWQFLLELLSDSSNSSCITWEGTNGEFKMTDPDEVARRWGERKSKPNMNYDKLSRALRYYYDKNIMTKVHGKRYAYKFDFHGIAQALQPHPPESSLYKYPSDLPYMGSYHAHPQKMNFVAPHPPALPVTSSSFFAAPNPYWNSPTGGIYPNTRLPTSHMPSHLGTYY
Method in brief: as §1

ELF1 = ELF1 (Homo sapiens, UniProt P32519 1-619); settings: protein: recombinant; tags: N-terminal GST; dsDNA, one strand shown
Method in brief: as §1

EHF = target: T5, EHF (Homo sapiens, UniProt Q9NZC4 1-300); settings: protein: recombinant; tags: N-terminal GST; dsDNA, one strand shown
T5 sequence: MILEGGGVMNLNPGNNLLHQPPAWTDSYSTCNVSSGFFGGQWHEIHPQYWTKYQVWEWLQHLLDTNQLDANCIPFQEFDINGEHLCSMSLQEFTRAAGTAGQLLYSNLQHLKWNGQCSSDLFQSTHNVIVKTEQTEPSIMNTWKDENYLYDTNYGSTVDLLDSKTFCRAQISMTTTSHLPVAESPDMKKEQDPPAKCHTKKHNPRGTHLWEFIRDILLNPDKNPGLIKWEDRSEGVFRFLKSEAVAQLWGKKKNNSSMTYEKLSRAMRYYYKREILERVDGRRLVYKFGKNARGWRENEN
Method in brief: as §1

SPI1 = SPI1 (Homo sapiens, UniProt P17947 1-270); settings: protein: recombinant; tags: N-terminal GST; dsDNA, one strand shown
Method in brief: as §1

SPIB = SPIB (Homo sapiens, UniProt Q01892 1-262); settings: protein: recombinant; tags: N-terminal GST; dsDNA, one strand shown
Method in brief: as §1

ELK3 = target: T6, ELK3 (Homo sapiens, UniProt P41970 1-407); settings: protein: recombinant; tags: N-terminal GST; dsDNA, one strand shown
T6 sequence: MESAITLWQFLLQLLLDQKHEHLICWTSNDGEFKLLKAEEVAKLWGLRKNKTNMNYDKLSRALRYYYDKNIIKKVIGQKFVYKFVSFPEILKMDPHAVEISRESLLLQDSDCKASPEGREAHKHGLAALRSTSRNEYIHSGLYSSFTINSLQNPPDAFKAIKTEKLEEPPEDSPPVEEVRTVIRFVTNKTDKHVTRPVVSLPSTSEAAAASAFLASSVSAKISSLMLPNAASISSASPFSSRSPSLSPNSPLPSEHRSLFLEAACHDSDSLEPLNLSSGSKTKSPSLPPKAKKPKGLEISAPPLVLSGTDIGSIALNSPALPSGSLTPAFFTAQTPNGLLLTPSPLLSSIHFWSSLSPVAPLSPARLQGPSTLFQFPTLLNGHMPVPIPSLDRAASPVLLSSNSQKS
Method in brief: as §1

FEV = target: T7, FEV (Homo sapiens, UniProt Q99581 1-238); settings: protein: recombinant; tags: N-terminal GST; dsDNA, one strand shown
T7 sequence: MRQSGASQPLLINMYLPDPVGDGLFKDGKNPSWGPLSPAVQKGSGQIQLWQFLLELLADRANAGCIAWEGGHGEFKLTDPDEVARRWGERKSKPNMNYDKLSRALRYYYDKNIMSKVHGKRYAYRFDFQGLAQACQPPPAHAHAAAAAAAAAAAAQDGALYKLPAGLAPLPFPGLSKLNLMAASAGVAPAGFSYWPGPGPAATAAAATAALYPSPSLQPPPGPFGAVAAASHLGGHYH
Method in brief: as §1

ETV5 = ETV5 (Homo sapiens, UniProt P41161 1-510); settings: protein: recombinant; tags: N-terminal GST; dsDNA, one strand shown
Method in brief: as §1

HSF1 = HSF1 (Homo sapiens, UniProt Q00613 1-529); settings: protein: recombinant; tags: N-terminal GST; chain copies: 3; dsDNA, one strand shown
Method in brief: as §1

SPIC = target: T8, SPIC (Homo sapiens, UniProt Q8N5J4 1-248); settings: protein: recombinant; tags: N-terminal GST; dsDNA, one strand shown
T8 sequence: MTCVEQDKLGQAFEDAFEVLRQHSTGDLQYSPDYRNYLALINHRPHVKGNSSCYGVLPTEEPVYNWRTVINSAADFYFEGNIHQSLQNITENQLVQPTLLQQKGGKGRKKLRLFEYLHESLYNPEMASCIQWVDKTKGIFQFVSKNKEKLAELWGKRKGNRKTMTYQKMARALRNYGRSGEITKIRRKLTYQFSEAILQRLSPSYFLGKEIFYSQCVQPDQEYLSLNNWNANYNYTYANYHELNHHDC
Method in brief: as §1

ELF4 = ELF4 (Homo sapiens, UniProt Q99607 1-663); settings: protein: recombinant; tags: N-terminal GST; dsDNA, one strand shown
Method in brief: as §1

ELK4 = target: T9, ELK4 (Homo sapiens, UniProt P28324-2 1-405); settings: protein: recombinant; tags: N-terminal GST; dsDNA, one strand shown
T9 sequence: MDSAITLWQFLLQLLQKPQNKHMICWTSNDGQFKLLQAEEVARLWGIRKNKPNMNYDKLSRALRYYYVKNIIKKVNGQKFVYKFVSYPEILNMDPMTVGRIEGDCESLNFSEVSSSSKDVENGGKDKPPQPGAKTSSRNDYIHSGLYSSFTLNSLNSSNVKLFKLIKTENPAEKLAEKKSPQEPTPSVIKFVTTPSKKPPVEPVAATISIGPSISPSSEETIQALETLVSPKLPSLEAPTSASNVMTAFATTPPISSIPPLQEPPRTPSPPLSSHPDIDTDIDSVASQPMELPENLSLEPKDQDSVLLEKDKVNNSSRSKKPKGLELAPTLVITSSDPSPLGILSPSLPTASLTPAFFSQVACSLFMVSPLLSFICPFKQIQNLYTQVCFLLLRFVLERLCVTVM
Method in brief: as §1

ETV2 = target: T10, ETV2 (Homo sapiens, UniProt O00321 1-342); settings: protein: recombinant; tags: N-terminal GST; dsDNA, one strand shown
T10 sequence: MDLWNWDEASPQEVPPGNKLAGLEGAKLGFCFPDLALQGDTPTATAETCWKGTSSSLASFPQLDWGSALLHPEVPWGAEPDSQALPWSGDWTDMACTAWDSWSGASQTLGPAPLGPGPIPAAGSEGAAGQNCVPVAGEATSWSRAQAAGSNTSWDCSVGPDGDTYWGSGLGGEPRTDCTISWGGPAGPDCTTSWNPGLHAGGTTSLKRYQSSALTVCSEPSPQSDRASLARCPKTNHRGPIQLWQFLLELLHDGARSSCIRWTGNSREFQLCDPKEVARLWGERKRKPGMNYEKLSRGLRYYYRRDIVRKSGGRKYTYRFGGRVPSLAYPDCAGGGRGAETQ
Method in brief: as §1

ELF3 = target: T11, ELF3 (Homo sapiens, UniProt P78545 1-371); settings: protein: recombinant; tags: N-terminal GST; dsDNA, one strand shown
T11 sequence: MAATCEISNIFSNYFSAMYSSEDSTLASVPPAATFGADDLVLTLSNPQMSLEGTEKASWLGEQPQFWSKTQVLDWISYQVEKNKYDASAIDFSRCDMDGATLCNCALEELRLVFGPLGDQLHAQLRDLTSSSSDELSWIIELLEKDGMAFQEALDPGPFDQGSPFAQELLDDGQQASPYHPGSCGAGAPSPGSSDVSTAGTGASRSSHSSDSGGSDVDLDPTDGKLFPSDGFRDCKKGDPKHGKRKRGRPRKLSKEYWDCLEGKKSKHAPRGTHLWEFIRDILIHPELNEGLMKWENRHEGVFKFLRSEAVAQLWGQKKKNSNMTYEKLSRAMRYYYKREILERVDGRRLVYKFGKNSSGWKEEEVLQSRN
Method in brief: as §1

CRX = CRX (Homo sapiens, UniProt O43186 1-299); settings: protein: recombinant; tags: N-terminal GST; dsDNA, one strand shown
Method in brief: as §1

ETV1 = ETV1 (Homo sapiens, UniProt P50549 1-477); settings: protein: recombinant; tags: N-terminal GST; dsDNA, one strand shown
Method in brief: as §1

HSF1, sequence (Q00613 whole entry): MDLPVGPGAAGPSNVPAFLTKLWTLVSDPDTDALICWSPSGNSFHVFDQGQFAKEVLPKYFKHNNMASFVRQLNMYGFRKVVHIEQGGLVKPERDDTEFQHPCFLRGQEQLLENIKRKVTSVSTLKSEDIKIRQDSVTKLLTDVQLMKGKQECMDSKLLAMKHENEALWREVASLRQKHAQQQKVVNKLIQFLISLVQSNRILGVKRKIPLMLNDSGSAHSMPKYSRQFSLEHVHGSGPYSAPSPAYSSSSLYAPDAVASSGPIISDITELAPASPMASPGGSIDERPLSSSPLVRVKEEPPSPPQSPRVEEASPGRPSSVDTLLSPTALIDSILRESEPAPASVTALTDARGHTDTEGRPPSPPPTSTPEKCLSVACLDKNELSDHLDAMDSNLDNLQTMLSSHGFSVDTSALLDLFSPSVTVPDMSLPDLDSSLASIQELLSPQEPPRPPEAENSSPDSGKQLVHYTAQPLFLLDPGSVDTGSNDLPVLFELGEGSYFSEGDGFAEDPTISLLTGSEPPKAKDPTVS
ETV5, sequence (P41161 whole entry): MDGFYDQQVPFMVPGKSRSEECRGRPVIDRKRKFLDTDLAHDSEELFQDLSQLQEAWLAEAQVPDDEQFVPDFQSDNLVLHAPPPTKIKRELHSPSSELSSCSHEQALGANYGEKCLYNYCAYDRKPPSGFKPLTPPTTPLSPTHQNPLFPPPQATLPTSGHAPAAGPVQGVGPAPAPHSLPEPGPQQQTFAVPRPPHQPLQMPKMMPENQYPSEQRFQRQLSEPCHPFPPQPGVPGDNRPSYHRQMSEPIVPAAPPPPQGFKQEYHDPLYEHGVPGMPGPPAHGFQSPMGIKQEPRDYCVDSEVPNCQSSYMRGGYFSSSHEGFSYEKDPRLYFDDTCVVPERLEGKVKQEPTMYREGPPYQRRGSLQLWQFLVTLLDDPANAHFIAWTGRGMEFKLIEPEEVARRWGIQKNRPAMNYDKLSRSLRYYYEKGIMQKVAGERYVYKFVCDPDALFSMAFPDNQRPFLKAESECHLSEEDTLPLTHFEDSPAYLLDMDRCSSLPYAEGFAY
ELF1, sequence (P32519 whole entry): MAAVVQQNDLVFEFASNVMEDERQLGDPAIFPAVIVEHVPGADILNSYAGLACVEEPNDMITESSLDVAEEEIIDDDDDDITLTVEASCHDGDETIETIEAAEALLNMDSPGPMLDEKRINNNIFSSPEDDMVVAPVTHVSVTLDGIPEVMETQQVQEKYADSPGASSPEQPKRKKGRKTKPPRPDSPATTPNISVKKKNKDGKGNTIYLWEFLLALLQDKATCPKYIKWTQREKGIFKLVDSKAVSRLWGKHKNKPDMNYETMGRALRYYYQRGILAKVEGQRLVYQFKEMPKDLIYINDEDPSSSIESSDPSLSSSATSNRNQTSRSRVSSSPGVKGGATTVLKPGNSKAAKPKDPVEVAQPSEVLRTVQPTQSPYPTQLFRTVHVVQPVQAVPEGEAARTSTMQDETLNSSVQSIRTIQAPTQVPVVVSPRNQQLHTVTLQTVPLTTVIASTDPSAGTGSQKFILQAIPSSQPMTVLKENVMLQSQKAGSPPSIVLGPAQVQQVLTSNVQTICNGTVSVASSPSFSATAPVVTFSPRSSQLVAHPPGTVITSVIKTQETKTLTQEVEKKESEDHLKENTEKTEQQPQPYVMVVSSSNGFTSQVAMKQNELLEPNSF
CRX, sequence (O43186 whole entry): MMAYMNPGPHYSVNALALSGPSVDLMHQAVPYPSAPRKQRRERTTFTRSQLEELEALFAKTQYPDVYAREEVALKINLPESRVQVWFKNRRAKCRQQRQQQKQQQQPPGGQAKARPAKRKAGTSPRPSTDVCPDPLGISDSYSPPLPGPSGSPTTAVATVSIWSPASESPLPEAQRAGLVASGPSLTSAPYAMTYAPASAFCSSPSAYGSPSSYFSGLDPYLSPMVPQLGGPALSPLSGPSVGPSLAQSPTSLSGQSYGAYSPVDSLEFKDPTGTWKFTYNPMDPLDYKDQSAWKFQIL
ETV1, sequence (P50549 whole entry): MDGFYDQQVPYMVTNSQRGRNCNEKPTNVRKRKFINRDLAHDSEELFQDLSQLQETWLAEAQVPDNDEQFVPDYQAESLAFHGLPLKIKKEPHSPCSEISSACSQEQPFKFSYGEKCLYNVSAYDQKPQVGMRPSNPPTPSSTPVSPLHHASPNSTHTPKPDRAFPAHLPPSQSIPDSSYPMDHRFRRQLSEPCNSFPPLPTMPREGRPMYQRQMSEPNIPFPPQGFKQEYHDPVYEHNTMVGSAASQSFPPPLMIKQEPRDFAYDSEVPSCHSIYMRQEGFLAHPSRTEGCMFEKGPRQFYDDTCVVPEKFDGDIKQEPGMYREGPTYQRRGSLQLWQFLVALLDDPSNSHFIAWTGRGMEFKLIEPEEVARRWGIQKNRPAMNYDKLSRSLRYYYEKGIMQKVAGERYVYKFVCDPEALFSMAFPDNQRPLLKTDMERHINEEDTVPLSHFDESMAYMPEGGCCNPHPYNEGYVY
ELF4, sequence (Q99607 whole entry): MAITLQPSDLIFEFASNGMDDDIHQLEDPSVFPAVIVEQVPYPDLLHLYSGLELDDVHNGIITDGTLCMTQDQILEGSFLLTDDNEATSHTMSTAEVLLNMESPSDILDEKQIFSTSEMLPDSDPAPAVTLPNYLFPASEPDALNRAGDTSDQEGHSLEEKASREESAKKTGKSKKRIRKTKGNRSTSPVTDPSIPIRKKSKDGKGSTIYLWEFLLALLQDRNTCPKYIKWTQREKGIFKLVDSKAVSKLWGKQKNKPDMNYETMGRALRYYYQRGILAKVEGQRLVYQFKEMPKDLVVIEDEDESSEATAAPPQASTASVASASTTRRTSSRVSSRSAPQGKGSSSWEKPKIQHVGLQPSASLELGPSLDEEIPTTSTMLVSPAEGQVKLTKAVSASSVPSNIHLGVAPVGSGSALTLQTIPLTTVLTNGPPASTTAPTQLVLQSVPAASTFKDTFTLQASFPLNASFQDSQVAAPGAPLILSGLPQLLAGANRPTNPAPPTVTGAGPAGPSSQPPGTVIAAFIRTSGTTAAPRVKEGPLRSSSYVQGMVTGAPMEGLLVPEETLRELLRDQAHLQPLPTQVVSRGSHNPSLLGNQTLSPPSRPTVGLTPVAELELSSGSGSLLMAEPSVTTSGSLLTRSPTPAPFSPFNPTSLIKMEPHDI
SPIB, sequence (Q01892 whole entry): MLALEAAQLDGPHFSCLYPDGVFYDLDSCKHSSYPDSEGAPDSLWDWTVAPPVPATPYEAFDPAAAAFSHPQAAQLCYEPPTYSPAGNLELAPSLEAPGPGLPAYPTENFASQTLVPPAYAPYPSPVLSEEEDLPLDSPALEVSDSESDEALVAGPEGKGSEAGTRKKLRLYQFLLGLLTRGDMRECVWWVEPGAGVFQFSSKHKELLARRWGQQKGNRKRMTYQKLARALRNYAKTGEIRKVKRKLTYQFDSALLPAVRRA

ATTTCG
binding signal (FLI1): 1.24 fold enrichment (6-mer frequency, TF over GST control)
binding signal (ELK1): 1.25 fold enrichment (6-mer frequency, TF over GST control)
binding signal (GABPA): 1.29 fold enrichment (6-mer frequency, TF over GST control)
binding signal (ERG): 1.25 fold enrichment (6-mer frequency, TF over GST control)
binding signal (ELF1): 1.3 fold enrichment (6-mer frequency, TF over GST control)
binding signal (EHF): 1.35 fold enrichment (6-mer frequency, TF over GST control)
binding signal (SPI1): 1.29 fold enrichment (6-mer frequency, TF over GST control)
binding signal (SPIB): 1.37 fold enrichment (6-mer frequency, TF over GST control)
binding signal (ELK3): 1.21 fold enrichment (6-mer frequency, TF over GST control)
binding signal (FEV): 1.25 fold enrichment (6-mer frequency, TF over GST control)
binding signal (ETV5): 1.26 fold enrichment (6-mer frequency, TF over GST control)
binding signal (HSF1): 1.63 fold enrichment (6-mer frequency, TF over GST control)
binding signal (SPIC): 1.26 fold enrichment (6-mer frequency, TF over GST control)
binding signal (ELF4): 1.29 fold enrichment (6-mer frequency, TF over GST control)
binding signal (ELK4): 1.49 fold enrichment (6-mer frequency, TF over GST control)
binding signal (ETV2): 1.22 fold enrichment (6-mer frequency, TF over GST control)
binding signal (ELF3): 1.2 fold enrichment (6-mer frequency, TF over GST control)
binding signal (CRX): 1.45 fold enrichment (6-mer frequency, TF over GST control)
binding signal (ETV1): 1.34 fold enrichment (6-mer frequency, TF over GST control)
